JMJD2A Tudor: qHTS Assay for Inhibitors of JMJD2A-Tudor Domain; Lysine-specific demethylase 4A (Homo sapiens), O75164; AlphaScreen JMJD2A-Tudor / H3K4me3 peptide binding; Potency, µM (series often up to 114 µM), actives largely listed as inhibitors; 4.4% of 390,000 active; also: nearly all actives have a fitted effect of over 50% in size
HP1b binding inh: HTS for Inhibitors of HP1-beta Chromodomain Interactions with Methylated Histone Tails. Chromobox protein homolog 1 (Homo sapiens), P83916. AlphaScreen HP1-beta / biotin-H3K9me3 peptide binding. 0.56% of 390,000 active. Potency, µM (series often up to 114 µM), most hits filed as inhibitors; also: nearly all actives have a fitted effect of over 70% in size
Target sequence (P83916 whole entry, looked up): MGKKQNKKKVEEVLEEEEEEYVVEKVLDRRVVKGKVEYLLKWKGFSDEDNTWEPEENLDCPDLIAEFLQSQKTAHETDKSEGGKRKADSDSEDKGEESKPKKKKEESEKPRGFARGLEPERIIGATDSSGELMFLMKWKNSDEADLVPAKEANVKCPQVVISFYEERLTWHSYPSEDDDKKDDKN
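Compound inhibition of the preformed complex between 50 nM HP1-beta and 50 nM biotinylated H3K9me3 peptide was read by AlphaScreen. Buffer was PBS pH 7.4 with 0.01% Tween-20. Incubations ran 30 min at room temperature, with 10 ug/mL donor/acceptor beads.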
PLK1 PBD block: qHTS for Inhibitors of PLK1-PDB (polo-like kinase 1 - polo-box domain): Primary Screen. AID 720504, 2013. Potency, µM, hits mostly inhibitors. 2.8% of 360,000 active. Serine/threonine-protein kinase PLK1 (Homo sapiens), P53350. Plk1 PBD binding of FITC phosphopeptide, fluorescence polarization; also: series mostly up to about 57 µM; nearly all actives have a fitted effect of over 65% in size
Sfp inh: qHTS Assay for Inhibitors of Bacillus subtilis Sfp phosphopantetheinyl transferase (PPTase) | 4'-phosphopantetheinyl transferase ffp (Bacillus subtilis), Q9F4F7 | Biochemical Sfp PPTase activity, qHTS | Potency, µM, most hits filed as inhibitors | 3.5% of 310,000 active;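 also: the enzyme is Sfp with the accession as filed and its product quenches rhodamine fluorescence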
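Fluorescence-quenching assay: 15 nM Sfp-PPTase preincubated 15 min at room temperature with compound, then 5 uM rhodamine-CoA and 12.5 uM BHQ-2-labelled YbbR peptide added. Fluorescence (ex 525/em 598 nm) read at start and after 30 min; difference gives rate.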
BAZ2B inh: qHTS Assay for Inhibitors of BAZ2B. Bromodomain adjacent to zinc finger domain protein 2B (Homo sapiens), Q9UIF8. AID 504333, 2011. AlphaScreen BAZ2B-H3K14Ac peptide displacement. 4.4% of 360,000 active. Potency, µM (doses to about 114 µM), actives largely listed as inhibitors; also: nearly all actives have a fitted effect of over 60% in size
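In this displacement format the biotinylated H3(5-23) peptide acetylated at Lys14 serves as ligand at 50 nM, with BAZ2B at 50 nM in PBS pH 7.4 containing 0.01% Tween-20. Donor and acceptor beads are 10 ug/mL final.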
G9a block: qHTS Assay for Inhibitors of Histone Lysine Methyltransferase G9a. Potency, µM (highest dose often 102 µM), most hits filed as inhibitors. 8.8% of 350,000 active. Histone-lysine N-methyltransferase EHMT2 (Homo sapiens), Q96KQ7. G9a H3K9 monomethylation, AlphaScreen, 2 h; also: nearly all actives have a fitted effect of over 75% in size
Target sequence (Q96KQ7 913-1193 limits assumed): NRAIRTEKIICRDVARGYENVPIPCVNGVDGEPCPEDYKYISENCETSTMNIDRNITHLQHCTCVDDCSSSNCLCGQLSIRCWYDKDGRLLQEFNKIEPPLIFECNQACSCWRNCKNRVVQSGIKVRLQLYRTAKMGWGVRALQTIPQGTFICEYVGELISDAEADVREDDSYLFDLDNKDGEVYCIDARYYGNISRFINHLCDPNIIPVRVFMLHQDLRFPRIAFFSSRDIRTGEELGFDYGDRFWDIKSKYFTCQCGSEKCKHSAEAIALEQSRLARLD
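Enzyme 20 nM + cpd, 15 min RT; add b-H3K9 pep 500 nM / SAM 20 uM; 2 h RT; anti-H3K9me1 Ab 0.5 ug/mL + SA donor / anti-rabbit acceptor beads 20 ug/mL each, 10 min; AlphaScreen read.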
Hits are given with their value; n = inactive; u = inconclusive; x = no result given; ! = not confirmed by another sample; [ ] = another dose, or the depositor's remark. Hits are enriched below; roughly 12% of the tested compounds scored in any of these assays. Calls follow the shape of the dose curve; as a rule, active = well fitted curve in the direction sought with a large enough effect; inconclusive = small, poorly fitted or top-dose-only effect, or another doubt; inactive = no such curve, though single readings can be large; an effect the other way counts as inactive or inconclusive.

SMILES	JMJD2A Tudor	HP1b binding inh	PLK1 PBD block	Sfp inh	BAZ2B inh	G9a block
COc1ccccc1NC(=O)C(C/C=C(/C)Cl)C(C)=O (centres undefined)	n[11.4 µM]	n	29.9µM	n	n	n
CC1=C(C(N)=O)C(c2ccco2)C(C(N)=O)=C(C)N1	n	n	n	u	u	56µM
S=C(NCCc1ccc(Cl)cc1)NCc1ccco1	n	n	n	u	n	50µM
CCN(CC)c1ccc(N=C2C=CC(=O)C=C2NC(C)=O)cc1	10µM	25µM	n	x	x	x
CCOC(=O)c1c(NC(=O)CC)sc2c1CCN(Cc1ccccc1)C2	n	n	n	n	n	x
CCCc1cc(C(=O)Cc2ccc(F)cc2)c(O)cc1O	n[11.4 µM]	n	n	n	n	n[12.7 µM]
CCOC(=O)c1ccc(NC(=O)COC)cc1	n	n	n	n	n	n[12.7 µM]
CCOc1ccccc1C1CC(=O)NC(C)=C1C(=O)OC1CCCCCC1 (centres undefined)	n	n	x	x	n	n
Cc1ccccc1OC1CCN(C(=O)c2cc(COc3ccccc3)on2)CC1	n	n	n	n	n	n
CC(C(=O)NCc1ccccc1)n1c(CSCCOc2ccccc2)nc2ccccc21 (centres undefined)	x	x	n	x	x	x
CC(=O)CSc1nc2c(c(=O)[nH]c(=O)n2C)n1Cc1cccc(Br)c1	n	n	19µM	45µM	n	22µM
CC(Oc1ccc(F)cc1)C(=O)Nc1cc(S(=O)(=O)N2CCCCC2)ccc1N1CCOCC1 (centres undefined)	n	n	n	x	n	12.6µM
Nc1cc([N+](=O)[O-])cc2oc(-c3ccccc3)cc12	12.6µM	u	n	n	10µM	n[0.501 µM]
COc1ccc(CCN(C)CC(O)c2ccccc2)cc1OC (centres undefined)	2.5µM	u	n	u	u	28µM
COC(=O)c1c(-c2cccs2)csc1NC(=O)c1ccc(C(C)(C)C)cc1	u	n	x	x	n	1.78µM
CCc1ccc(CSc2nc(-c3ccccc3OC)nc3c2Cc2c(CO)cnc(C)c2O3)cc1	n	n	x	x	n	n
COc1ccc(NC(=S)NNC(=O)c2cccnc2)cc1OC	n	n	n	n	n	45µM
OCCCN=c1cc(-c2ccccc2)oc2ccc(Cl)cc12	n	n	n	n	n	u
COCC(C)NC(=O)NC(=O)c1ccc(Cl)cc1 (centres undefined)	n	n	n	n	n	n
COc1ccc(C2c3ccc4ccccc4c3Oc3ncn(CCCO)c(=N)c32)cc1 (centres undefined)	n	n	n	u	71µM	n
N#C/C(=C(/O)c1ccc([N+](=O)[O-])cc1)c1nnc2n1CCCCC2	28.2µM	n	n	n	u	50.1µM
CCOC(=O)C1CCN(C(=O)COC(=O)CSc2ccc(C(N)=O)cc2[N+](=O)[O-])CC1	n	n	n	n	n	x
COc1ccc(N2CCN(Cc3cc(=O)oc4ccc(C)cc34)CC2)cc1	n	n	n	n	n	n
O=C(/C=N/O)NCCCn1ccnc1	n	n	n	n	79µM	u
CCn1cc(/C=C(\NC(=O)c2ccc(OC)c(OC)c2)C(=O)N2CCOCC2)c2ccccc21	u	n	27µM	n	u	u
SMILES	JMJD2A Tudor	HP1b binding inh	PLK1 PBD block	Sfp inh	BAZ2B inh	G9a block
CCOc1ccc(-c2nc(C#N)c(N3CCN(Cc4ccccc4)CC3)o2)cc1	u	u	n	n	u	10µM
COc1ccc(O)c(C(=O)/C=C/c2cc3ccccc3o2)c1	28µM	3.5µM	n	n	11µM	u
COc1ccccc1CNc1ccnc(-c2ccccc2C(F)(F)F)n1	x	x	x	n	x	x
Cc1cc(C)nc(Sc2ccc(C=O)cc2[N+](=O)[O-])n1	n	n	n	n	n	u
COc1ccccc1CNc1nc(-c2ccc(N(C)C)cc2)nc2ccccc12	x	x	x	15.8µM	x	x
Cc1cccc(C)c1OCC(N)C(C)C (centres undefined)	n	n	n	x	71µM	3.8µM
CNC1=CN(O)C(c2ccccc2)=c2cc(Cl)ccc2=N1	x	x	x	n	x	n[2.33 µM]
CCc1ccc(C(=O)c2cc3ccc(O)cc3oc2=O)cc1	n	n	n	n	n	n
COc1ccc(-c2ccccc2)cc1NCc1ccc(OC)c(OC)c1	40µM	u	n	u	40µM	10µM
CC1CCN(CC(=O)N(C)c2c(N)n(Cc3ccccc3)c(=O)[nH]c2=O)CC1	n	n	n	x	n	n[0.501 µM]
O=C1Cc2cc(CCN3CCN(c4nsc5ccccc45)CC3)c(Cl)cc2N1	x	x	x	n	u	11µM
CCCCC(=O)NC(c1ccco1)c1cc(Cl)c2cccnc2c1O (centres undefined)	n[11.4 µM]	n	n	n	n	x
CCCc1c(C)nc2ccc(OC)cc2c1SCCC(=O)O	n	n	u	n	n	n
COC(=O)c1cc(NC(=O)c2cccs2)ccc1N1CCOCC1	50µM	n	27µM	n	n	u
CN(C(=O)COC(=O)CSc1cc(Cl)ccc1Cl)c1c(N)n(Cc2ccccc2)c(=O)[nH]c1=O	n	n	n	x	n	7.08µM
CCOc1ccc(-c2cn3c(n2)sc2cc(C(=O)NCCCN4CCCCC4)ccc23)cc1	n	n	x	x	n	n
COc1ccc(-c2[nH]c(-c3cccc(OC)c3)nc2SCC(=O)NC2CCCC2)cc1	u	n	n	n	u	79µM!
O=C(NCCCn1ccnc1)C(Cc1ccccc1)N1C(=O)c2ccccc2C1=O (centres undefined)	n	n	u	56µM	u	n[12.7 µM]
CCC(COC)Oc1cc(NCc2ccccc2)c2ncn(C(C)C)c2c1 (centres undefined)	50µM	n	u	x	50µM	n[0.501 µM]
CCn1c(/C=C2/C(=O)N(C)c3ccccc32)nc2ccccc2c1=O	n	u	n	n	35.5µM	50.1µM
COc1ccccc1C(CCNCc1ccc(N(C)C)cc1)c1ccc(OC(C)C)cc1 (centres undefined)	12.6µM	u	n	n	10µM	n[2.33 µM]
O=C(OCC(=O)N1CCc2ccccc21)c1ccc([N+](=O)[O-])o1	n	n	n	x	x	x
CCC(CC)C1=NN2C(=N)/C(=C/c3ccc(OC(=O)c4ccco4)cc3)C(=O)N=C2S1	u	n	29.9µM	n	n	n
CCC1=C2CC[C@H]3C(=O)N(CC)C(=O)[C@H]3[C@H]2[C@@]2(C)C(=O)N(CC(=O)OC)C(=O)N2C1=O	x	x	x	n	x	x
Cc1ccc(O)c(Cn2nnc3ccccc32)c1	n	n	n	x	n	n[2.33 µM]
Nc1ccccc1SCc1ccccc1Cl	n	n	15µM	20µM	n	u
COc1cc(NCCCCCCN)c2ncccc2c1OC	56µM	u	u	x	x	x
NCCn1c(-c2ccccc2)cc(C(=O)O)c1-c1ccccc1F	n	n	n	n	u	50µM
N#Cc1ccccc1N=Cc1ccc(Br)cc1	n	n	u	n	n	n

Screening results (PubChem)
